In all, about 4,800 compounds went through this assay and about 420 (8.8%) showed an effect of 50% or more. The sample holds strong results, similar compounds and a random draw of the others, so the mix is not that of the screen.
The compounds below were run on Plasmodium falciparum (assay: Confirmatory screen in NF54 nanoGlo assay, in single point, at 2uM, 72h). Settings: timepoint 72 hour.
Format: functional, Erythrocyte
For `CNC(=O)N1CCN(c2cc(C)nc(C3CC3)n2)CC1`, the “% Inhibition” value was -18%.
With `CCC(C)(C)c1ccc(OCC(=O)Nc2cccc(C(=O)CC(=O)Nc3ccc(Oc4ccccc4)cc3)c2)c(C(C)(C)CC)c1` the “% Inhibition” value was -4%.
`CC(=O)Nc1ccccc1CC(c1c[nH]c2ccccc12)c1c[nH]c2ccccc12` was tested, and the “% Inhibition” value was 0%.
For `COc1ccc(OC)c(CN2C(=O)c3cc4c(OC)ccc(OC)c4n3C[C@]2(C(=O)NC2CCCCCC2)c2ccccc2)c1`, the “% Inhibition” value was 18%.
For `O=C(c1ccccc1F)N(Cc1nccn1Cc1ccccc1F)CC1CC1`, the “% Inhibition” value was 20%.
With `CS(=O)(=O)Nc1nc2ccc(NC(=O)c3cc(-c4ccccc4)nc4ccccc34)cc2s1` the “% Inhibition” value was 0%.
In the case of `CCNC(=O)C[C@H]1CCCCN1C(=O)C1CCN(Cc2csc(C)n2)CC1`, the “% Inhibition” value was -1%.
`CC(C)CCn1c(=O)c2sccc2n(CC(=O)N(C)c2ccccc2)c1=O` was tested, and the “% Inhibition” value was 5%.
`CCc1nc2cc(-c3noc(Cc4ccc(Cl)cc4)n3)ccc2o1` was tested, and the “% Inhibition” value was -5%.
With `c1ccc(N2CCN(C3CCN(Cc4ccncc4)CC3)CC2)cc1` the “% Inhibition” value was -6%.
With `COc1cc([C@H](CC(=O)NC2CCN(Cc3ccccc3)CC2)N2Cc3ccccc3C2=O)cc(OC)c1OC` the “% Inhibition” value was 33%.
`CCC(=O)N1CCN(c2cc(Nc3ccc(C)cc3)nc(C)n2)CC1` was tested, and the “% Inhibition” value was -1%.
With `CC(=O)Nc1ccc(C)cc1S(=O)(=O)N1CC=C(c2c(C)n(Cc3ccccc3C)c3ccccc23)CC1` the “% Inhibition” value was 91%.
`COc1ccc(NC(=O)CCC(=O)N2CCc3ccccc3C2)cc1` was tested, and the “% Inhibition” value was 3%.
In the case of `CC(C)(C)CCN1CCN(S(=O)(=O)C[C@H]2CCCS(=O)(=O)C2)CC1`, the “% Inhibition” value was -3%.
With `COc1ccc(-c2c[n+](-c3ccc(Cl)cc3)c3n2CCCCC3)cc1` the “% Inhibition” value was 60%.
With `Fc1ccc(COc2cccc(CNCCN3CCOCC3)c2)cc1` the “% Inhibition” value was -8%.
For `Cc1cc(C#N)cc(C)c1Oc1nc(Nc2ccc(C#N)cc2Br)nc(N)c1Br`, the “% Inhibition” value was -9%.
With `Cc1nc(CC(=O)Nc2cc(C3CC3)nn2-c2ccccc2)cs1` the “% Inhibition” value was 1%.
With `Cc1cccc(Oc2nc3ccccc3n3c(=O)n(CC(=O)NCc4ccc(Cl)cc4)nc23)c1C` the “% Inhibition” value was -10%.
With `CC1CC(C)(C)CCC1NC(=O)NC1CCN(C)C1=O` (configuration not stated) the “% Inhibition” value was -4%.
`CN1CCN(c2nc(-c3cccc(C(F)(F)F)c3)nc3c2cnn3Cc2ccccc2)CC1` was tested, and the “% Inhibition” value was -4%.
In the case of `Cc1nc2c(-c3ccco3)nc(=O)n(CC(=O)Nc3cccc4ccccc34)c2s1`, the “% Inhibition” value was -8%.
With `COCc1nsc(N2CCC(c3ccccc3)CC2C)n1` (configuration not stated) the “% Inhibition” value was 1%.
`CC(=O)N[C@H]1[C@H](c2ccccc2)N(CCCc2ccccc2)CC[C@@]1(C)O` was tested, and the “% Inhibition” value was 1%.
For `Cc1ccccc1Cn1cnc2c1c(=O)n(C1CCCCC1)c(=O)n2-c1ccccc1Cl`, the “% Inhibition” value was 78%.
For `Cc1ccc(-c2ccnc3c(C(=O)NC4CC4)cnn23)cc1C`, the “% Inhibition” value was -2%.
`Cn1cc(C(=O)N2N=CC[C@]2(O)C(F)(F)F)cn1` was tested, and the “% Inhibition” value was 1%.
In the case of `COc1cc(Br)ccc1C1NC(=O)C2COCCN21` (configuration not stated), the “% Inhibition” value was 7%.
With `Cc1cc(C)n(-c2c(C)[nH]c3ccccc23)n1` the “% Inhibition” value was -7%.
`CCOc1cccc(CNC(=O)c2nn[nH]c2Nc2ccc(C)c(C)c2)c1` was tested, and the “% Inhibition” value was 1%.
With `O=C(N[C@@H](N1CCCCC1)C(Cl)(Cl)Cl)c1cccnc1` the “% Inhibition” value was 2%.
In the case of `Cc1ccc(CNC(=O)c2csnn2)n1C`, the “% Inhibition” value was -1%.
With `O=C(Nc1ccc(Cl)c(Cl)c1)Nc1ccc(Cl)cc1NC(=O)Nc1ccc(Cl)c(Cl)c1` the “% Inhibition” value was 65%.
In the case of `Clc1ccc(COc2ccc(CNC3CCCCC3)cc2Br)cc1`, the “% Inhibition” value was -4%.
For `CCC[C@H](NC(=O)c1ccc(Cl)o1)c1nnn[nH]1`, the “% Inhibition” value was 6%.
With `Cc1c(C(=O)NCCc2ccc(Cl)cc2)oc2ccc3c(c12)[C@@H](O)CC(C)(C)O3` the “% Inhibition” value was 4%.
With `CC(C)c1ccc(-c2n[nH]nc2C(=O)c2ccccc2N)cc1` the “% Inhibition” value was -1%.
`CN(C)c1nc(N)cc(-c2cccc3cccnc23)n1` was tested, and the “% Inhibition” value was 44%.
In the case of `Clc1ccccc1-c1c[nH]c([C@@H]2CCCN2)n1`, the “% Inhibition” value was 5%.
With `Nc1cc(Br)c(C(F)(F)F)cc1NC(=O)C(F)(F)F` the “% Inhibition” value was -11%.
`COc1ccc(CCNc2oc(-c3cccnc3)nc2C#N)cc1OC` was tested, and the “% Inhibition” value was 31%.
For `COC[C@H](NC(=O)c1cccc(F)c1Cl)C(N)=O`, the “% Inhibition” value was -8%.
For `CNCCc1c(-c2ccccc2)[nH]n(-c2ccccc2)c1=O`, the “% Inhibition” value was 63%.
In the case of `Cc1ccc(S(=O)(=O)Nc2cc3nc4ccccc4nc3n2CCc2ccccc2)cc1`, the “% Inhibition” value was 100%.
With `COc1ccc(C(=O)N2CC[C@H](c3nc(C4CCOCC4)no3)C2)cc1OC` the “% Inhibition” value was 2%.
In the case of `CNC(=O)[C@@H](NC(=O)CNC(=O)c1ccc(Cl)cc1)C(C)(C)C`, the “% Inhibition” value was -11%.
In the case of `COc1ccc(-c2c(-c3cccc(OC)c3)[nH]c3c2c(=O)[nH]c(=O)n3C)cc1`, the “% Inhibition” value was 74%.
With `Cc1nc(N)nc(C)c1C(=O)Nc1ccc(Nc2ncccn2)cc1` the “% Inhibition” value was 46%.
In the case of `CC(C)(C)c1ccc(C(=O)N[C@H]2CCCC[C@@H]2NC(=O)c2ccc(C(C)(C)C)cc2)cc1`, the “% Inhibition” value was -5%.
For `CN(CC(F)(F)F)S(=O)(=O)c1ccc(C(=O)O)cc1`, the “% Inhibition” value was -5%.
For `CCCCC[C@H](C)NC(=O)CCC(=O)Nc1cccnc1`, the “% Inhibition” value was -11%.
With `Cc1nccc(N(C)C2CC(Oc3ccccc3)C2(C)C)n1` (configuration not stated) the “% Inhibition” value was -5%.
With `N#Cc1ccc(S(=O)(=O)N2C3CCC2CC(O)C3)o1` (configuration not stated) the “% Inhibition” value was -11%.
In the case of `COc1cccc(CNCc2ccccc2)c1OCc1ccccc1Cl`, the “% Inhibition” value was -1%.
In the case of `Clc1cc(CN2CC[C@@]3(CCCOC3)C2)ccc1OCCN1CCOCC1`, the “% Inhibition” value was 0%.
For `c1cc(CN2CCN(C3CCCCCC3)CC2)ccn1`, the “% Inhibition” value was -18%.
In the case of `Cc1ccc(S(=O)(=O)NCC2(CNS(=O)(=O)c3ccc(C)cc3)CN(S(=O)(=O)c3ccc(C)cc3)C2)cc1`, the “% Inhibition” value was 7%.
`Cc1c(NS(=O)(=O)c2ccc(Cl)cc2)c(-n2cnnc2)nn1C` was tested, and the “% Inhibition” value was -7%.
`c1ccc(C(c2ccccc2)N2CCN(c3nn4cnnc4c4ccccc34)CC2)cc1` was tested, and the “% Inhibition” value was 65%.
In the case of `CCn1cnc2c(N3CCC[C@H](c4ccncc4)C3)ncnc21`, the “% Inhibition” value was 68%.
In the case of `Cc1cc(C(=O)NCc2ccco2)nn1C(F)F`, the “% Inhibition” value was -13%.
In the case of `Cc1cccc(OCc2nn3c([C@H]4CCCN(S(C)(=O)=O)C4)nnc3s2)c1`, the “% Inhibition” value was -6%.
In the case of `CCOc1c(CNC(C)(C)C)cccc1OC`, the “% Inhibition” value was -9%.
In the case of `O=C(NCCN1CCCCC1)c1n[nH]c2c1CCc1ccccc1-2`, the “% Inhibition” value was 1%.
With `O=C(c1cc(F)c[nH]1)N1CCN(C(=O)c2cc(F)c[nH]2)[C@@H]2CCCC[C@H]21` the “% Inhibition” value was 13%.
In the case of `CCCNC(=O)CNC(=NC1CC1)NCc1ccccc1C`, the “% Inhibition” value was -3%.
`CC(=O)c1cc(-c2cc(O)cc(CC[C@H]3CCCCN3)c2)ccc1O` was tested, and the “% Inhibition” value was 78%.
For `COc1ccc(CCc2nnc3n2CCOC3)cc1`, the “% Inhibition” value was -4%.
With `COc1nc(N2[C@@H]3CC[C@H]2C[C@@H](OC)C3)ncc1F` the “% Inhibition” value was 62%.
`COC(=O)Nc1nc(-c2ccccc2)c(-c2nc3ccccc3c(=O)n2-c2ccc(OC)cc2)s1` was tested, and the “% Inhibition” value was 5%.
With `CC(CC1OCC(C[N+]2(Cc3ccccc3)CCCCC2)O1)CC(C)(C)C` (configuration not stated) the “% Inhibition” value was 57%.
For `CCOC(=O)N1CCN(c2nccn3nc(-c4ccc(OC)c(OC)c4)cc23)CC1`, the “% Inhibition” value was -6%.
With `COc1cc(C(=O)NCCN2CCOCC2)cc2occc12` the “% Inhibition” value was -4%.
For `Cc1cc(C)cc(NC(=O)CCn2c(=O)cc(C(F)(F)F)c3cn(C(C)C)nc32)c1`, the “% Inhibition” value was -14%.
In the case of `CCn1ccnc1C(=O)Nc1ccc(OC)nc1`, the “% Inhibition” value was -6%.
For `CCOC(=O)N1CCC(NC(=O)c2cn[nH]c2-c2ccc(OCC)c(Cl)c2)CC1`, the “% Inhibition” value was 2%.
For `Cc1cccc(NC(=O)NCCn2nnc3cc(S(=O)(=O)N4CCCC4)ccc32)c1C`, the “% Inhibition” value was -1%.
For `O=c1[nH]c2nccnc2c(=O)n1Cc1ccc(F)cc1`, the “% Inhibition” value was -11%.
`COc1ccc2cc3n(c2c1)C[C@](C(=O)NC1CCCCCC1)(c1ccccc1)N(Cc1ccccc1F)C3=O` was tested, and the “% Inhibition” value was -17%.
In the case of `Cc1ccc[n+](Cc2ccc3ccccc3n2)c1`, the “% Inhibition” value was 53%.
In the case of `Oc1nc(N2CCOC3(CCCC3)C2)ncc1F`, the “% Inhibition” value was 51%.
With `CN(CCCNC(=O)Cc1n[nH]c(=O)c2ccccc12)Cc1ccccc1` the “% Inhibition” value was -2%.
For `Cc1cc(C)n(-c2nnc(-c3ccccc3)c(-c3ccccc3)n2)n1`, the “% Inhibition” value was 2%.
In the case of `CC(C)C(=O)N1CC[C@H](CC(=O)NCc2ccccc2)C1`, the “% Inhibition” value was -4%.
`Cc1nnc(O)c(CNC(=O)COC2CCCC(C)C2)c1C` (configuration not stated) was tested, and the “% Inhibition” value was -7%.
For `CCOC(=O)C1CCC(CN(Cc2ccc(OC)cc2)S(=O)(=O)c2cc(C(=O)Nc3ccc(OCC)cc3)ccc2F)CC1` (configuration not stated), the “% Inhibition” value was 50%.
With `C[C@H]1CCCN(C(=O)CNC(=O)Cc2ccccc2)CC1` the “% Inhibition” value was -9%.
With `CC(C)(C)n1nc2nc(NCCN3CCCCC3)nc(-c3ccc(F)c(Cl)c3)c2c1N` the “% Inhibition” value was 62%.
For `Nc1nccnc1C(=O)NCc1ccc(Cn2ccnc2)cc1`, the “% Inhibition” value was -5%.
`COCc1cc(F)ccc1NC(=O)NC1CCN(c2cc(C)nc(C)n2)CC1` was tested, and the “% Inhibition” value was -5%.
In the case of `CCCNC(=O)C[C@H](C)CC(=O)NCCc1ccc(OC)c(OC)c1`, the “% Inhibition” value was 4%.
For `CC(C)CC[C@@H](CCNCCN(C)C)c1ccc(Cl)cc1`, the “% Inhibition” value was 96%.
With `CCc1ccc(C2=C[C@@H](c3cccc(OC)c3)n3ncc(C(=O)Nc4ccc(C)cc4)c3N2)cc1` the “% Inhibition” value was 70%.
For `O=C(NCc1ccccc1F)C1CCN(c2cncnc2N2CCCC2)CC1`, the “% Inhibition” value was 33%.
For `CCn1ccc([C@H](C)NC(=O)c2cc(C)c(C)s2)n1`, the “% Inhibition” value was -6%.
For `COc1cccc(C2=NS(=O)(=O)N(C)C(C(=O)N3CCC(C(N)=O)CC3)=C2)c1`, the “% Inhibition” value was 20%.
With `C[C@H]1CCc2c(cnc3c(C(=O)NC4CC4)cnn23)C1` the “% Inhibition” value was -8%.
With `O=C(Cn1cccn1)N1CC(c2nc(-c3ncccn3)no2)C1` the “% Inhibition” value was 5%.
`Cc1ccc(Cn2ccn3nc(-c4ccc5c(c4)OCO5)cc3c2=O)cc1C` was tested, and the “% Inhibition” value was -9%.
`CC(C)n1nccc1NC(=O)c1c[nH]c2ccc(F)cc2c1=O` was tested, and the “% Inhibition” value was -1%.
`CCc1ccc(CN2C(=O)c3c(C(=O)OC)ncn3C[C@@]2(C)C(=O)NC2CCCC2)cc1` was tested, and the “% Inhibition” value was -6%.
With `N#Cc1cnc(NC2CC3CCC2C3)cn1` (configuration not stated) the “% Inhibition” value was -8%.
With `C[C@H](C(=O)NCC1CCN(Cc2ccccc2F)CC1)C1CCOCC1` the “% Inhibition” value was -6%.
In the case of `COc1ccc(CCc2n[nH]c(NC(=O)CCc3c[nH]c4ccccc34)n2)cc1OC`, the “% Inhibition” value was 14%.
For `Cc1ccccc1[C@H]1CCN(c2ccc(NC(=O)c3ccc(F)cc3)c(C(=O)O)c2)C1`, the “% Inhibition” value was -11%.
For `CN(C)/C=C/c1cc(C#N)c(C#N)cc1Br`, the “% Inhibition” value was -4%.
`O=C(O)C1CC=CCC1C(=O)N1CCCCCC1` (configuration not stated) was tested, and the “% Inhibition” value was 2%.
For `CC(C)(C)OCCON=C(N)c1cccs1`, the “% Inhibition” value was 10%.
With `COc1cc(Cl)c(C)cc1NC(=O)c1cc(=O)n(-c2ccc(C)cc2)[nH]1` the “% Inhibition” value was -8%.
For `Cc1nc2cc(NC(=O)c3cccs3)ccc2o1`, the “% Inhibition” value was -8%.
With `Cc1ccc(S(=O)(=O)c2ccc3c(c2)Oc2ccccc2N3)cc1` the “% Inhibition” value was -10%.
